Assays:
Assay in all cases: DAPPL (digital affinity profiling via proximity ligation, sequencing); 10 mM Tris-HCl pH 7.5, 50 mM NaCl, 1 mM DTT, 4% glycerol, room temperature, 30 min; GST-TFs on glutathione beads, 16-mer random dsDNA library, 0.1% formaldehyde crosslink after washing; high values mean tight binding
Details in all cases: protein: recombinant; tags: N-terminal GST; dsDNA, one strand shown
FLI1 = biological target: T1, FLI1 (Homo sapiens, UniProt Q01543 1-452)
T1 sequence: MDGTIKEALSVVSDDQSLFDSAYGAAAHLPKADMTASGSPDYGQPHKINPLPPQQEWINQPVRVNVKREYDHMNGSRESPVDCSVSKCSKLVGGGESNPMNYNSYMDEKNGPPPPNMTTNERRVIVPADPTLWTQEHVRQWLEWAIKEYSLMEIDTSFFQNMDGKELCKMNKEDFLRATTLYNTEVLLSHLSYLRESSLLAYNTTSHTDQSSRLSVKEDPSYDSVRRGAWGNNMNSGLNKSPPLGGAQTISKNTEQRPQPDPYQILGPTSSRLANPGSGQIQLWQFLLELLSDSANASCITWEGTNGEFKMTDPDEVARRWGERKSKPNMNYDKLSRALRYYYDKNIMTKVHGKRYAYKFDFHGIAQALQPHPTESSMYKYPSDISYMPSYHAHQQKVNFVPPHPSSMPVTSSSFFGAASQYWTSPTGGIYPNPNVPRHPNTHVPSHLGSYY
How it was run: (§1)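 The binding signal reported is, for every hexamer, its read frequency for a factor over its read frequency for the tag-only sample. Reads came from pools of yeast-expressed, GST-fused human transcription factors on glutathione beads, barcoded with DNA and mixed with that sample, which were incubated with 200 nmole of a random double-stranded 16-mer DNA library in Tris/NaCl/DTT/glycerol buffer at room temperature for 30 min. After washing, the pools were crosslinked with 0.1% formaldehyde, proximity-ligated with BsaI/T4 ligase for 1 h at 37 °C, PCR-amplified and sequenced on an Illumina NextSeq500.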

ELK1 = biological target: T2, ELK1 (Homo sapiens, UniProt P19419 1-428)
T2 sequence: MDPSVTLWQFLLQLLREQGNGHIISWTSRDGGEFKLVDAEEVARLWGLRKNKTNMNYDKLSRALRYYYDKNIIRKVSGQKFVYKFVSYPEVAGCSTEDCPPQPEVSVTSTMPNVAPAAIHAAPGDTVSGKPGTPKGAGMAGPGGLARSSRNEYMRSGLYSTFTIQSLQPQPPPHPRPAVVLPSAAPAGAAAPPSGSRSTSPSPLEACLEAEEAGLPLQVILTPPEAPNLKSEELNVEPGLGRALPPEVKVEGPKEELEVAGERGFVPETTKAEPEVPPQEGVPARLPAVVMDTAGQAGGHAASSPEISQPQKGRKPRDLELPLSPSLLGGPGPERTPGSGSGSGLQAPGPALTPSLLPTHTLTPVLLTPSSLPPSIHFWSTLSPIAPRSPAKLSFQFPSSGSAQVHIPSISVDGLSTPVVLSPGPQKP
How it was run: as §1

GABPA = biological target: T3, GABPA (Homo sapiens, UniProt Q06546 1-454)
T3 sequence: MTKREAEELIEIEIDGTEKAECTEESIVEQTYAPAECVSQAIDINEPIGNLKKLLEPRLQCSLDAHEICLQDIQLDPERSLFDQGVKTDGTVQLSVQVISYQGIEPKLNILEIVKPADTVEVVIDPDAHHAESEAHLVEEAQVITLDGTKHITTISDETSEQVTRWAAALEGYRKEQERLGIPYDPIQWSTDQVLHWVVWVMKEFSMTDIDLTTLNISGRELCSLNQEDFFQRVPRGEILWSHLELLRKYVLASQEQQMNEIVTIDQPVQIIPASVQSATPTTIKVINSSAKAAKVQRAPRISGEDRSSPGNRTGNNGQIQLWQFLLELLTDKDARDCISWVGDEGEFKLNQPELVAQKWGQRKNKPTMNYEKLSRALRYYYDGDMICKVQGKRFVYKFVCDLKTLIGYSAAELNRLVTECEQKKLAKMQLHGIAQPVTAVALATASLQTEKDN
How it was run: as §1

ERG = biological target: T4, ERG (Homo sapiens, UniProt P11308 1-479)
T4 sequence: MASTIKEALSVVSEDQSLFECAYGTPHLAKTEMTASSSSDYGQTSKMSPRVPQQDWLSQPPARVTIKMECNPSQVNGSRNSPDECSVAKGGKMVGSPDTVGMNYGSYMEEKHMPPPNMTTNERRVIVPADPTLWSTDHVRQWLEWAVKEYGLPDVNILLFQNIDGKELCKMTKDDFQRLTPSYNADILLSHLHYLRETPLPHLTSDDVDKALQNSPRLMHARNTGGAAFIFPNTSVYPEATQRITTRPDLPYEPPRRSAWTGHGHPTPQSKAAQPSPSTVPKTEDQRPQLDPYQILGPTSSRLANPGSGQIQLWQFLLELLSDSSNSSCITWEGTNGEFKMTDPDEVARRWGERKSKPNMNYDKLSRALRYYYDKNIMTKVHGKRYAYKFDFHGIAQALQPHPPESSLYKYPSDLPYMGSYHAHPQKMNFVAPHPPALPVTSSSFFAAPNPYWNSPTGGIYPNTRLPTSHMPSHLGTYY
How it was run: as §1

ELF1 = ELF1 (Homo sapiens, UniProt P32519 1-619)
How it was run: as §1

EHF = biological target: T5, EHF (Homo sapiens, UniProt Q9NZC4 1-300)
T5 sequence: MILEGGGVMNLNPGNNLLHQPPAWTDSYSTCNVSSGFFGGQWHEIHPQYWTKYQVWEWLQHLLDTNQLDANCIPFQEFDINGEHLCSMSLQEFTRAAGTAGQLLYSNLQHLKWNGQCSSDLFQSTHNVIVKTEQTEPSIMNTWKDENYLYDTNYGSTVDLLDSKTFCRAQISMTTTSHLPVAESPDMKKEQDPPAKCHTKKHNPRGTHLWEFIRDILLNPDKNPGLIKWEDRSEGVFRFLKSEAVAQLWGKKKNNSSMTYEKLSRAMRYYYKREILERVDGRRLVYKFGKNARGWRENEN
How it was run: as §1

SPI1 = SPI1 (Homo sapiens, UniProt P17947 1-270)
How it was run: as §1

SPIB = SPIB (Homo sapiens, UniProt Q01892 1-262)
How it was run: as §1

ELK3 = biological target: T6, ELK3 (Homo sapiens, UniProt P41970 1-407)
T6 sequence: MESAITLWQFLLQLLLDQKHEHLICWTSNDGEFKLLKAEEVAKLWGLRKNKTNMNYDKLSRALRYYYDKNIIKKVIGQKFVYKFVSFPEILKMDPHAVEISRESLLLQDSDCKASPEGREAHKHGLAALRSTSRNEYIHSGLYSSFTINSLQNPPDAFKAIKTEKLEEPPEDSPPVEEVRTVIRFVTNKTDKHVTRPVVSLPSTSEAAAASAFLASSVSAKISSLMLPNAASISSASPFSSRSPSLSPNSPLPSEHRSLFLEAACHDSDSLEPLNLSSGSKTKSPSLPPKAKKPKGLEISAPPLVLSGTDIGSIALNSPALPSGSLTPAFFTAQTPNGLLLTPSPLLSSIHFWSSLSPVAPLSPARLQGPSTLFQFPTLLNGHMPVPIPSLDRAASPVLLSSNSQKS
How it was run: as §1

ELF1, sequence (P32519 whole entry): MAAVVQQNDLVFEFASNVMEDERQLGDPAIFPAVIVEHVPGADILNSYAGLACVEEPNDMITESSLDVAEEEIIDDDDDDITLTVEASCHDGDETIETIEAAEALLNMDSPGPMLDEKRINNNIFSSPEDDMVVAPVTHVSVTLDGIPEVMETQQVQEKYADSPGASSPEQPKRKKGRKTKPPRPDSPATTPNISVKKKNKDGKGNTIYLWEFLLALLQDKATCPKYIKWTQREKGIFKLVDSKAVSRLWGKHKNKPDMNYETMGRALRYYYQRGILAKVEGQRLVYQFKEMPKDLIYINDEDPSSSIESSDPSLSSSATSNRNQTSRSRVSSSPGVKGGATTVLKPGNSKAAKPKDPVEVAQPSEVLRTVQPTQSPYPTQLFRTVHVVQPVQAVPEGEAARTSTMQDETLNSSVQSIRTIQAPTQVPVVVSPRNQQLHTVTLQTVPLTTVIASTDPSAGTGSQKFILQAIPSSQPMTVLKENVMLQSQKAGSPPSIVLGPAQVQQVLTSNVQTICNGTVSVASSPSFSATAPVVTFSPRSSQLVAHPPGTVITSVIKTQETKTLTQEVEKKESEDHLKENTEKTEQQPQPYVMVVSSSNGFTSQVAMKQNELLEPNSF
SPIB, sequence (Q01892 whole entry): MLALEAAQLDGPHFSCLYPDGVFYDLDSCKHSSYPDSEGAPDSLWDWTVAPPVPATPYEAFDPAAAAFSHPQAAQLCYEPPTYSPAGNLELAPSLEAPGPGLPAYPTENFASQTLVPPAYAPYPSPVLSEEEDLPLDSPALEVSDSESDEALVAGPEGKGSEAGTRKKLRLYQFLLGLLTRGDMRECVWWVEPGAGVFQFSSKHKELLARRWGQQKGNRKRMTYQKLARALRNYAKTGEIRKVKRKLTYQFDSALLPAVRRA

Sequence | binding signal (FLI1) | binding signal (ELK1) | binding signal (GABPA) | binding signal (ERG) | binding signal (ELF1) | binding signal (EHF) | binding signal (SPI1) | binding signal (SPIB) | binding signal (ELK3)
AATGAG | 1.09 fold enrichment (6-mer frequency, TF over GST control) | 1.18 fold enrichment (6-mer frequency, TF over GST control) | 1.22 fold enrichment (6-mer frequency, TF over GST control) | 1.12 fold enrichment (6-mer frequency, TF over GST control) | 1.14 fold enrichment (6-mer frequency, TF over GST control) | 1.18 fold enrichment (6-mer frequency, TF over GST control) | 1.51 fold enrichment (6-mer frequency, TF over GST control) | 1.08 fold enrichment (6-mer frequency, TF over GST control) | 1.23 fold enrichment (6-mer frequency, TF over GST control)
ATCTAA | 1.21 fold enrichment (6-mer frequency, TF over GST control) | 1.24 fold enrichment (6-mer frequency, TF over GST control) | 1.23 fold enrichment (6-mer frequency, TF over GST control) | 1.17 fold enrichment (6-mer frequency, TF over GST control) | 1.23 fold enrichment (6-mer frequency, TF over GST control) | 1.23 fold enrichment (6-mer frequency, TF over GST control) | 1.13 fold enrichment (6-mer frequency, TF over GST control) | 1.21 fold enrichment (6-mer frequency, TF over GST control) | 1.16 fold enrichment (6-mer frequency, TF over GST control)
CTTCGA | 1.4 fold enrichment (6-mer frequency, TF over GST control) | 1.33 fold enrichment (6-mer frequency, TF over GST control) | 1.25 fold enrichment (6-mer frequency, TF over GST control) | 1.49 fold enrichment (6-mer frequency, TF over GST control) | 1.41 fold enrichment (6-mer frequency, TF over GST control) | 1.19 fold enrichment (6-mer frequency, TF over GST control) | 1.3 fold enrichment (6-mer frequency, TF over GST control) | 1.31 fold enrichment (6-mer frequency, TF over GST control) | 1.57 fold enrichment (6-mer frequency, TF over GST control)
TTAACC | 1.2 fold enrichment (6-mer frequency, TF over GST control) | 1.25 fold enrichment (6-mer frequency, TF over GST control) | 1.18 fold enrichment (6-mer frequency, TF over GST control) | 1.21 fold enrichment (6-mer frequency, TF over GST control) | 1.31 fold enrichment (6-mer frequency, TF over GST control) | 1.24 fold enrichment (6-mer frequency, TF over GST control) | 1.23 fold enrichment (6-mer frequency, TF over GST control) | 1.33 fold enrichment (6-mer frequency, TF over GST control) | 1.3 fold enrichment (6-mer frequency, TF over GST control)
TAGCCC | 1.23 fold enrichment (6-mer frequency, TF over GST control) | 1.18 fold enrichment (6-mer frequency, TF over GST control) | 1.12 fold enrichment (6-mer frequency, TF over GST control) | 1.12 fold enrichment (6-mer frequency, TF over GST control) | 1.08 fold enrichment (6-mer frequency, TF over GST control) | 1.21 fold enrichment (6-mer frequency, TF over GST control) | 1.13 fold enrichment (6-mer frequency, TF over GST control) | 1.16 fold enrichment (6-mer frequency, TF over GST control) | 1.24 fold enrichment (6-mer frequency, TF over GST control)
ACTAAC | 1.21 fold enrichment (6-mer frequency, TF over GST control) | 1.3 fold enrichment (6-mer frequency, TF over GST control) | 1.26 fold enrichment (6-mer frequency, TF over GST control) | 1.32 fold enrichment (6-mer frequency, TF over GST control) | 1.3 fold enrichment (6-mer frequency, TF over GST control) | 1.27 fold enrichment (6-mer frequency, TF over GST control) | 1.33 fold enrichment (6-mer frequency, TF over GST control) | 1.24 fold enrichment (6-mer frequency, TF over GST control) | 1.25 fold enrichment (6-mer frequency, TF over GST control)
CTATAT | 1.38 fold enrichment (6-mer frequency, TF over GST control) | 1.42 fold enrichment (6-mer frequency, TF over GST control) | 1.35 fold enrichment (6-mer frequency, TF over GST control) | 1.34 fold enrichment (6-mer frequency, TF over GST control) | 1.5 fold enrichment (6-mer frequency, TF over GST control) | 1.42 fold enrichment (6-mer frequency, TF over GST control) | 1.32 fold enrichment (6-mer frequency, TF over GST control) | 1.47 fold enrichment (6-mer frequency, TF over GST control) | 1.47 fold enrichment (6-mer frequency, TF over GST control)

— publication PMC7862700, “An all-to-all approach to the identification of sequence-specific readers for epigenetic DNA modifications on cytosine”
